Test results: PubChem BioAssay (NCATS)
Inconclusive results are not listed. Active and inactive are the calls of the source. Calls come from the whole dose curve; as a rule, active = well fitted inhibition curve with a large enough effect; inconclusive = small, poorly fitted or top-dose-only effect; inactive = flat fitted curve, though single readings scatter.

Key:
Assay in all cases: qHTS profiling for inhibitors of Plasmodium falciparum proliferation (AID 504749); note: nearly all actives have a fitted effect of over 60% in size
Conditions in all cases: P. falciparum in erythrocytes, SYBR Green DNA, 72 h; series mostly up to 28.7 µM
DIV17 = test system: DIV17
Method in brief: (§1)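 Parasite proliferation within erythrocytes, 72 h exposure. Endpoint: SYBR Green I fluorescence after overnight lysis at room temperature. Controls: 0.29 uM artemisinin, DMSO.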

DIV30 = test system: DIV30
Method in brief: as §1

Dd2 = test system: Dd2
Method in brief: as §1

ECU = test system: ECU
Method in brief: as §1

FAB9 = test system: FAB9
Method in brief: as §1

HB3 = test system: HB3
Method in brief: as §1

ICS = test system: ICS
Method in brief: as §1

JCK = test system: JCK
Method in brief: as §1

N140 = test system: N140
Method in brief: as §1

P93_24 = test system: P93_24
Method in brief: as §1

PAD = test system: PAD
Method in brief: as §1

PC15 = test system: PC15
Method in brief: as §1

PC26 = test system: PC26
Method in brief: as §1

PC49 = test system: PC49
Method in brief: as §1

SC27B = test system: SC27B
Method in brief: as §1

TAB109 = test system: TAB109
Method in brief: as §1

TAB113 = test system: TAB113
Method in brief: as §1

TAB165 = test system: TAB165
Method in brief: as §1

P94_40 = test system: P94_40
Method in brief: as §1

GB4 = test system: GB4
Method in brief: as §1

Measured: Potency
Potency is the fitted concentration of half-maximal effect.

CC(=O)N[C@@H](CCC(=O)O)C(=O)O
inactive: DIV17 | DIV30 | Dd2 | ECU | FAB9 | HB3 | ICS | JCK | N140 | P93_24 | PAD | PC15 | PC26 | PC49 | SC27B | TAB109 | TAB113 | TAB165

O=C(Oc1cccc2cccnc12)c1ccccc1
inactive: DIV17 | DIV30 | Dd2 | ECU | FAB9 | HB3 | JCK | N140 | P93_24 | P94_40 | PAD | PC15 | PC49 | SC27B | TAB109 | TAB113 | TAB165

Oc1c(Cl)cc(Cl)c(Cl)c1Cc1c(O)c(Cl)cc(Cl)c1Cl
inactive: FAB9
active: DIV17 12 µM | DIV30 13.5 µM | Dd2 12.6 µM | ECU 12.6 µM | GB4 15.1 µM | ICS 7.08 µM | P93_24 8.91 µM | PC49 8.91 µM | SC27B 10 µM | TAB109 11.2 µM | TAB113 12.6 µM | TAB165 7.94 µM

CCN(CC)CCNc1ccc(CO)c2sc3ccccc3c(=O)c12
active: DIV17 2.39 µM | DIV30 9.53 µM | Dd2 2.24 µM | ECU 0.708 µM | GB4 1.2 µM | HB3 8.91 µM | ICS 2 µM | JCK 11.2 µM | N140 0.708 µM | P93_24 0.891 µM | P94_40 1.58 µM | PAD 1 µM | PC15 3.16 µM | PC26 7.57 µM | SC27B 1.12 µM | TAB109 1.58 µM | TAB113 1.12 µM | TAB165 0.794 µM

O=S(=O)(O)c1ccc(O)cc1
inactive: DIV17 | DIV30 | Dd2 | ECU | FAB9 | GB4 | HB3 | ICS | JCK | N140 | P93_24 | P94_40 | PAD | PC15 | PC26 | PC49 | SC27B | TAB109 | TAB113 | TAB165

CC(C)NCC(O)c1ccc2ccccc2c1 (configuration not stated)
active: DIV17 6.75 µM | DIV30 12 µM | Dd2 7.08 µM | ECU 3.98 µM | GB4 6.75 µM | HB3 12.6 µM | ICS 2 µM | N140 4.47 µM | P93_24 8.91 µM | P94_40 5.01 µM | PAD 3.98 µM | PC15 7.94 µM | PC26 7.57 µM | SC27B 8.91 µM | TAB109 8.91 µM | TAB113 4.47 µM | TAB165 10 µM

CC(=O)OCC(=O)[C@H]1CC[C@H]2[C@@H]3CCC4=CC(=O)CC[C@]4(C)[C@H]3CC[C@]12C
inactive: DIV17 | DIV30 | Dd2 | ECU | FAB9 | GB4 | HB3 | JCK | N140 | P93_24 | P94_40 | PAD | PC15 | PC26 | PC49 | SC27B | TAB109 | TAB113 | TAB165

C#C[C@]1(O)CC[C@H]2[C@@H]3CCc4cc(OC)ccc4[C@H]3CC[C@@]21C
inactive: DIV17 | DIV30 | Dd2 | ECU | FAB9 | GB4 | HB3 | JCK | N140 | P93_24 | P94_40 | PAD | PC15 | PC26 | PC49 | SC27B | TAB109 | TAB113 | TAB165

FC1(F)C(F)(F)C(F)(F)C2(F)C(F)(F)C(F)(F)C(F)(F)C(F)(F)C2(F)C1(F)F (configuration not stated)
inactive: DIV17 | DIV30 | Dd2 | ECU | FAB9 | GB4 | HB3 | ICS | JCK | N140 | P93_24 | P94_40 | PAD | PC15 | PC26 | PC49 | SC27B | TAB109 | TAB113 | TAB165

CCNC(=O)/C=C/c1cccc(Br)c1
inactive: DIV17 | DIV30 | Dd2 | ECU | FAB9 | GB4 | HB3 | ICS | JCK | N140 | P93_24 | P94_40 | PAD | PC15 | PC26 | PC49 | SC27B | TAB113

Cn1c(=O)c2[nH]c(Br)nc2n(C)c1=O
inactive: DIV17 | DIV30 | Dd2 | ECU | FAB9 | GB4 | HB3 | ICS | JCK | N140 | P93_24 | PAD | PC15 | PC26 | PC49 | SC27B | TAB113 | TAB165

CCCCN=C(N)N=C(N)N
inactive: DIV17 | DIV30 | Dd2 | ECU | FAB9 | GB4 | HB3 | ICS | JCK | N140 | P93_24 | P94_40 | PAD | PC15 | PC26 | PC49 | SC27B | TAB109 | TAB113 | TAB165

O=c1[nH]c(=O)n([C@H]2C[C@H](O)[C@@H](CO)O2)cc1F
inactive: DIV17 | DIV30 | Dd2 | ECU | FAB9 | GB4 | HB3 | ICS | JCK | N140 | P93_24 | P94_40 | PAD | PC15 | PC26 | PC49 | SC27B | TAB109 | TAB113 | TAB165
